± gives the standard deviation of the averaged measurements.
What was measured:
IL-6-GFP PC-9GR = assay: cell viability (CCK-8 OD) relative to DMSO control (fraction of control); higher = more viable cells; settings: compound concentration: 10 uM; treatment time: 48 h
Summary of the method: (§1)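 PC-9 and PC-9GR lung cancer cells carrying a lentiviral construct that overexpresses IL-6-GFP were seeded in 96-well plates at 3000 cells/well. Every compound in a purchased 510-compound library was applied at a final 10 μM for 48 h, and a parallel set of plates was kept for GFP imaging. Cell viability was read by CCK-8 absorbance, taking each well's optical density as a ratio to the vehicle control well. Two independent replicates were run.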

IL-6-GFP PC-9 = assay: as above; settings: compound concentration: 10 uM; treatment time: 48 h
Summary of the method: as §1

## CC1(C)CCC(C)(C)c2cc(NC(=O)c3ccc(C(=O)O)cc3)ccc21 [Tamibarotene]
IL-6-GFP PC-9GR
  cell viability: 1.55 ± 0.76
IL-6-GFP PC-9
  cell viability: 1.28 ± 0.11

## COc1ccc2cc(CCC(C)=O)ccc2c1 [Nabumetone]
IL-6-GFP PC-9GR
  cell viability: 1.29 ± 0.24
IL-6-GFP PC-9
  cell viability: 1.11 ± 0.13

## CC(N)c1ccc(C(=O)Nc2ccnc3[nH]ccc23)cc1.Cl.Cl (configuration not stated)
IL-6-GFP PC-9GR
  cell viability: 0.973 ± 0.42
IL-6-GFP PC-9
  cell viability: 0.74 ± 0.23

## O=C(O)c1ccccc1O.[NaH] [Sodium salicylate]
IL-6-GFP PC-9GR
  cell viability: 1.02 ± 0.2
IL-6-GFP PC-9
  cell viability: 1.03 ± 0.12

## CCOC(=O)C(CCc1ccccc1)NC1CSC(c2cccs2)CN(CC(=O)O)C1=O (configuration not stated) [Temocapril]
IL-6-GFP PC-9GR
  cell viability: 0.726 ± 0.078
IL-6-GFP PC-9
  cell viability: 1.14 ± 0.099

## Nc1ccn(C2OC(CO)C(O)C2(F)F)c(=O)n1 (configuration not stated) [Gemcitabine]
IL-6-GFP PC-9GR
  cell viability: 0.5847 ± 0.0053
IL-6-GFP PC-9
  cell viability: 0.5589 ± 0.0046
